A short description of assay [1]: qHTS assay to identify small molecule agonists of the RXR signaling pathway - cell viability counter screen (AID 1159529).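 Further: HEK 293T cells carrying an RXR-alpha UAS beta-lactamase reporter; series mostly up to about 77 µM; nearly all actives have a fitted effect of over 50% in size.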 The essentials: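 HEK 293T RXRa-bla cells, 2% CS-FBS; 5 h settle; cpd 16 h 37 C, 5% CO2; CellTiter-Glo 30 min RT, luminescence. Tetraoctyl ammonium bromide as positive control.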
The nature of assay [2]: qHTS assay to identify small molecule antagonists of the retinoid acid receptor (RAR) signaling pathway - cell viability counter screen (AID 1159551). Further: nearly all actives have a fitted effect of over 35% in size. A digest of the protocol:
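In this counter screen, the RARE-luciferase line C3RL4 was exposed for 6 h at 37 C and 5% CO2 to compounds with retinol at 1 uM final. Cellular ATP, read by luminescence, served as the viability measure.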
(In general: Quantitative high-throughput screening tests each substance at several concentrations.)

Assay [3] in a line: qHTS assay to identify small molecule antagonists of the retinoic acid receptor (RAR) signaling pathway (AID 1159552; further: nearly all actives have a fitted effect of over 50% in size). A digest of the protocol:
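Cells of the C3RL4 line were seeded, incubated overnight, then dosed with compounds in DMSO followed immediately by retinol (1 uM final). Six hours later luciferase detection reagent went in; signal was measured after 30 min at RT.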

A short description of assay [4]: qHTS assay to identify small molecule agonists of the retinoic acid receptor (RAR) signaling pathway (AID 1159553). Further: potency means the concentration at half of the fitted maximal effect. A digest of the protocol: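 In this cell-based screen, 1,000 C3RL4 cells per well were cultured overnight, dosed with test chemicals in DMSO for 6 hr, and assessed for RARE luciferase luminescence.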
Assay [5] in a line: qHTS assay to identify small molecule antagonists of the estrogen related receptor (ERR) signaling pathway from Tox21 library - cell viability counter screen (AID 1224834). Further: nearly all actives have a fitted effect of over 30% in size. Further: potency means the concentration at half of the fitted maximal effect. A digest of the protocol:
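Counter screen run in ERR cells (2,000 cells/well): cells pre-incubated 6 h, then treated with compounds for 17.5 h at 37 C. Fluorescence was read 30 min after CellTiter-Fluor addition.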

Assay [6] is described as follows: qHTS assay to identify small molecule agonists of the constitutive androstane receptor (CAR) signaling pathway - cell viability counter screen (AID 1224836). Further: nearly all actives have a fitted effect of over 45% in size. Further: potency means the concentration at half of the fitted maximal effect. On viability change, negative = cytotoxic: series mostly up to about 92 µM. A digest of the protocol: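 HepG2-CYP2B6-hCAR, 2500 cells/well, 4 h pre-incubation; cpd 15 conc + PK11195 0.75 uM final; 23 h, 37 C/5% CO2; CellTiter-Fluor, fluorescence.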
For assay [7], the target named is Nuclear receptor subfamily 1 group I member 3 (Homo sapiens) (UniProt Q14994). Kind of assay: qHTS assay to identify small molecule antagonists of the constitutive androstane receptor (CAR) signaling pathway (AID 1224838). Further: nearly all actives have a fitted effect of over 40% in size. The essentials: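 Inhibition of CITCO-driven (50 nM final) CYP2B6 reporter expression is measured in HepG2 cells stably carrying hCAR. Fifteen compound concentrations are applied for 24 h at 37 C, followed by luciferase luminescence.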
Sequence of Nuclear receptor subfamily 1 group I member 3 (Homo sapiens) (Q14994 whole entry, looked up): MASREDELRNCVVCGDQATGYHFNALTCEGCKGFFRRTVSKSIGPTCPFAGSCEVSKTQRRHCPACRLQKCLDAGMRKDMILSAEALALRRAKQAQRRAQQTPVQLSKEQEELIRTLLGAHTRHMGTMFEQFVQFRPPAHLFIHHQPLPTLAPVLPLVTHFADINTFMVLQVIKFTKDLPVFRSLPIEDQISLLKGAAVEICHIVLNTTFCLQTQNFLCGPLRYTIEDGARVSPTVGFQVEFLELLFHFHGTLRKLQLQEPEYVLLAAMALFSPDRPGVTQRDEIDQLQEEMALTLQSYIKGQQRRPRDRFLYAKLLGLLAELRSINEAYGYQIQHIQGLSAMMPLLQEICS

The target is the same in assay [8]. Kind of assay: qHTS assay to identify small molecule agonists of the constitutive androstane receptor (CAR) signaling pathway (AID 1224839). Further: nearly all actives have a fitted effect of over 15% in size. Further: potency means the concentration at half of the fitted maximal effect. On activation: series mostly up to about 92 µM. A digest of the protocol: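 HepG2-CYP2B6-hCAR cells, 2500/well, 4 h pre-incubation; compounds 15 conc.; PK11195 0.75 uM final; 24 h, 37 C/5% CO2; ONE-Glo luciferase read.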
A short description of assay [9]: qHTS assay to identify small molecule antagonists of the estrogen related receptor signaling pathway with the pleiotropic PPARgamma coactivator (PGC) from Tox21 10K library - cell viability counter screen (AID 1224840; active means well fitted cell-killing curve with a large enough effect in the repeat runs, not every such curve was filed as active; further: nearly all actives have a fitted effect of over 40% in size; further: potency means the concentration at half of the fitted maximal effect). A digest of the protocol:
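Readout: fluorescence intensity from CellTiter-Fluor after 30 min at 37 C/5% CO2. Preceded by 17.5 h treatment of PGC/ERR cells with DMSO-dissolved compounds, added 6 h post-seeding.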

A short description of assay [10]: qHTS assay to identify small molecule antagonists of the estrogen related receptor signaling pathway with the pleiotropic PPARgamma coactivator (PGC) from Tox21 10K library (AID 1224841; call rule not given here; further: series mostly up to about 92 µM; actives are mostly falling curves and most rising ones were filed inactive; nearly all actives have a fitted effect of over 50% in size). A digest of the protocol: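 One-Glo luminescence, measured after half an hour at room temperature, quantified reporter output of PGC/ERR cells. These had been plated at 2,000 per well, incubated 6 h, dosed with compounds in DMSO, then kept 18 h at 37 C.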

Assay [11] can be described thus: qHTS assay to identify small molecule agonists of the estrogen related receptor signaling pathway with the pleiotropic PPARgamma coactivator (PGC) from Tox21 10K library (AID 1224842). Further: nearly all actives have a fitted effect of over 15% in size. The essentials: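 PGC/ERR reporter cell line, 2,000 cells per well, incubated 6 h at 37 C before 23 nL compound in DMSO was added. After 18 h at 37 C, One-Glo luminescence read following 30 min at room temperature.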

Assay [12] addresses Thyrotropin receptor (Homo sapiens) (UniProt P16473). Kind of assay: qHTS assay to identify small molecule agonists of the thyroid stimulating hormone receptor (TSHR) signaling pathway (AID 1224843; calls by dose curve; further: nearly all actives have a fitted effect of over 45% in size; further: potency means the concentration at half of the fitted maximal effect). A digest of the protocol:
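Agonist-mode screen: TSHR HEK293 cells received test chemicals for half an hour at room temperature, then HTRF cAMP detection reagents for one hour prior to fluorescence measurement. Each chemical ran as a 15-concentration series, triplicated.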

For assay [13], the target named is Luciferin 4-monooxygenase (Photinus pyralis) (UniProt P08659). Kind of assay: qHTS assay to identify small molecule inhibitors of firefly luciferase (AID 1224835). Further: nearly all actives have a fitted effect of over 25% in size. Further: potency means the concentration at half of the fitted maximal effect. On activity change, negative = inhibition: series mostly up to about 120 µM. The essentials: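 Biochemical qHTS: compounds run as interplate titrations against purified firefly enzyme, with D-luciferin and ATP each at its KM concentration. Light output recorded by CCD imaging.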
Sequence of Luciferin 4-monooxygenase (Photinus pyralis) (P08659 whole entry, looked up): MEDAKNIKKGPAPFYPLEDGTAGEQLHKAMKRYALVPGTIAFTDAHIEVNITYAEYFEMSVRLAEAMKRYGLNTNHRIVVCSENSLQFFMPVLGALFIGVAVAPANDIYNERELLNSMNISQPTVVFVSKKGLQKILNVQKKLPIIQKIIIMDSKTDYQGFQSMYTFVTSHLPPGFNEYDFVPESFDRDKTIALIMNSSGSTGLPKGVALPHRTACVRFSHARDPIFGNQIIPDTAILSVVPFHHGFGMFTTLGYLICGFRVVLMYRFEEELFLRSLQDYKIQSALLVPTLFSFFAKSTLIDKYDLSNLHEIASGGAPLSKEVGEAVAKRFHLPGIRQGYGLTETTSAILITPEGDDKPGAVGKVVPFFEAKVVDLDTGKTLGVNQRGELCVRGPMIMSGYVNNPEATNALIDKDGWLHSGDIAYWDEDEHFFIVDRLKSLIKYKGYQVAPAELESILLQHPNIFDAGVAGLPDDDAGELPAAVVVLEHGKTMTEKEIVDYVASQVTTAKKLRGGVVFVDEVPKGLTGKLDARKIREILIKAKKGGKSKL

Assay [14] is described as follows: qHTS assay to identify small molecule antagonists of the constitutive androstane receptor (CAR) signaling pathway - cell viability counter screen (AID 1224837). Further: nearly all actives have a fitted effect of over 45% in size. Further: potency means the concentration at half of the fitted maximal effect. On activity change, negative = cytotoxicity: series mostly up to about 92 µM. A digest of the protocol:
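CITCO at 50 nM final was added alongside compounds (15 concentrations) to double-stable hCAR/CYP2B6-2.2kb HepG2 cells. Following 23 hr at 37 C, cell viability was quantified by CellTiter-Fluor fluorescence intensity.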

Inconclusive results are not listed. Some compounds were tested as several samples or in several runs, with calls that do not always agree. Activity calls are given as the source filed them. Unless noted, the call rests on the fitted dose curve; in most records, active means well fitted curve in the direction sought with a large enough effect in the repeat runs; inconclusive means weak or mixed curves; inactive means no such curve, though single readings can be large; an effect the other way counts as inactive or inconclusive.

The values below come from PubChem BioAssay (Tox21).
On the % scale 0 is the no-effect control and ±100 the full control effect.

Sequence of Thyrotropin receptor (Homo sapiens) (P16473 whole entry, looked up): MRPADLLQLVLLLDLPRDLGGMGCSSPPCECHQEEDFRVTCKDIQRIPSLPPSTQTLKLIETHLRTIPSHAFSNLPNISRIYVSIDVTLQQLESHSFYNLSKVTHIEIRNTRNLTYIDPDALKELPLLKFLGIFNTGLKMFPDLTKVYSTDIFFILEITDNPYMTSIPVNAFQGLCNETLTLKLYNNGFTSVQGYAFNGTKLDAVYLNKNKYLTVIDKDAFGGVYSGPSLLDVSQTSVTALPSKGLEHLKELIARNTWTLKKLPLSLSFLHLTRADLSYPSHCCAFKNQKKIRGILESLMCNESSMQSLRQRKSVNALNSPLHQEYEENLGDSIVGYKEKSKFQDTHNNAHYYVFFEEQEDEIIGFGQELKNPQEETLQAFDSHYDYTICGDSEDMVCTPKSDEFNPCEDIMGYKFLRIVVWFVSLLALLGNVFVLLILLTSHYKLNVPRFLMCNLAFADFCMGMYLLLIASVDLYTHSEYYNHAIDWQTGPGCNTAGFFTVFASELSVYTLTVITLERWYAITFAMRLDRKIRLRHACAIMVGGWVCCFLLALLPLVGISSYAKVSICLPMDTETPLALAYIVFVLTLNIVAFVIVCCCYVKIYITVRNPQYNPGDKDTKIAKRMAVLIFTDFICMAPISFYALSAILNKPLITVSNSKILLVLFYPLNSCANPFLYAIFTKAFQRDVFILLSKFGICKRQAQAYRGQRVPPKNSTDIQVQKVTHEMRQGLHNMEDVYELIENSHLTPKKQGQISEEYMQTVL

As for `Clc1ccc(Cl)c(Cl)c1`, the Potency entry in assay [1], in assay [2], in [3], in [4], in assay [5] and in [6] was “inactive” throughout. Besides, the Potency result in [7], in assay [8], in assay [9], in assay [10] and in assay [11] was “inactive” each time. The Potency in [12] is 2.98 µM (active) and inactive.

Take `Nc1c(Br)cc(Br)c2c1C(=O)c1ccccc1C2=O`: the values for the activity change, negative = cytotoxicity in assay [1] and in assay [2] were 4.15% [at 15.8 µM] (inactive) and 0.857% [at 19 µM] (inactive), respectively. Besides, the activity, negative = inhibition in assay [3] was 12.6% [at 19 µM] (inactive); in assay [7] it was 102% [at 19 µM] (inactive); in assay [10] it was 5.52% [at 19 µM] (inactive). For the same compound, the Potency result in assay [4] was “inactive”. The viability change, negative = cytotoxic is -5.59% [at 19 µM] (inactive) in assay [5] and -14.9% [at 19 µM] (inactive) in assay [9]. The activity change, negative = inhibition in assay [13] was -3.13% [at 23.6 µM] (inactive). Further, the activation in assay [8] was 7.31% [at 19 µM] (inactive); in assay [11], 0.394% [at 19 µM] (inactive); in [12], -6.18% [at 19 µM] (inactive).

Turning to `C=C(C)C(=O)OCCCCOC(=O)C(=C)C`, the Potency result in [1], in [2], in assay [3], in assay [4], in [5] and in assay [6] was “inactive” in each case. In addition, the Potency result in assay [14], in assay [7], in [8], in [9], in assay [10] and in assay [11] was “inactive” each time. Further, in assay [12], the Potency entry is “inactive”.

`CC(C)c1ccc(NC(=O)N(C)C)cc1`: the Potency entry in [1], in assay [2], in assay [3], in [6], in assay [7] and in [9] was “inactive” throughout. Further, the Potency entry in assay [10] was “inactive”. In addition, the Potency in assay [4] is 13.7 µM (active); in [13], 71 µM (active); in assay [8], 48.5 µM (active).

With `C[C@H]1O[C@H](OC2[C@@H](O)[C@@H](O)C(O)[C@H](O)[C@H]2O)[C@@H](N)C[C@@H]1N=C(N)C(=O)O` (some centres undefined), the Potency entry in assay [1], in assay [2], in [3], in assay [5], in [13] and in assay [6] was “inactive” throughout. Moreover, the Potency entry in [14], in assay [7], in [8], in assay [9] and in assay [12] was “inactive” throughout.

Take `Cc1nnc(-c2ccccc2)c(=O)n1N`: the Potency entry in [1], in assay [2], in assay [3], in [5], in assay [13] and in assay [6] was “inactive” in each case. The Potency result in assay [14], in assay [7], in assay [9] and in [12] was “inactive” throughout.

As for `O=C(O)C(Cl)(Cl)Br`, the Potency entry in [1], in assay [2], in assay [3], in assay [4], in assay [5] and in assay [13] was “inactive” each time. The Potency entry in assay [14], in [7] and in [9] was “inactive” in each case.

For the compound `O=C(N/N=C/c1ccc([N+](=O)[O-])o1)c1cc([N+](=O)[O-])cc([N+](=O)[O-])c1O`, the Potency result in assay [1], in [2], in [3], in [7] and in assay [12] was “inactive” each time. Besides, the Potency in assay [5] is 11.9 µM (active); in [13], 21.9 µM (active); in assay [6], 11.9 µM (active); in [14], 10.6 µM (active); in assay [8], 15 µM (active); in [9], 11.9 µM (active).

For the compound `CCOP(=S)(OCC)SCSc1cc(Cl)ccc1Cl`, the Potency entry in assay [1], in assay [2], in [3], in assay [4], in [5] and in [13] was “inactive” each time. Also, the Potency entry in assay [14], in assay [7], in [8], in [9] and in assay [12] was “inactive” in each case.

`CCc1ccccc1N`: the Potency entry in [1], in assay [2], in [3], in assay [5], in assay [13] and in [6] was “inactive” in each case. Besides, the Potency result in assay [14], in assay [7], in [8], in assay [9] and in assay [12] was “inactive” in each case.

For `CCC(C)Cl` (centres undefined), the Potency entry in assay [1], in assay [2], in [3], in assay [4], in assay [5] and in assay [13] was “inactive” each time. For the same compound, the Potency result in assay [7], in assay [8] and in [9] was “inactive” each time.
